The source of these data is publication PMC7862700, “An all-to-all approach to the identification of sequence-specific readers for epigenetic DNA modifications on cytosine”.

Common to all, as to test: DAPPL (digital affinity profiling via proximity ligation, sequencing); 10 mM Tris-HCl pH 7.5, 50 mM NaCl, 1 mM DTT, 4% glycerol, room temperature, 30 min; GST-TFs on glutathione beads, 16-mer random dsDNA library, 0.1% formaldehyde crosslink after washing; high values mean tight binding
What all share (conditions): protein: recombinant; tags: N-terminal GST; dsDNA, one strand shown

One assay has as its target T1, ERF (Homo sapiens, UniProt P50548 1-548).
T1 sequence: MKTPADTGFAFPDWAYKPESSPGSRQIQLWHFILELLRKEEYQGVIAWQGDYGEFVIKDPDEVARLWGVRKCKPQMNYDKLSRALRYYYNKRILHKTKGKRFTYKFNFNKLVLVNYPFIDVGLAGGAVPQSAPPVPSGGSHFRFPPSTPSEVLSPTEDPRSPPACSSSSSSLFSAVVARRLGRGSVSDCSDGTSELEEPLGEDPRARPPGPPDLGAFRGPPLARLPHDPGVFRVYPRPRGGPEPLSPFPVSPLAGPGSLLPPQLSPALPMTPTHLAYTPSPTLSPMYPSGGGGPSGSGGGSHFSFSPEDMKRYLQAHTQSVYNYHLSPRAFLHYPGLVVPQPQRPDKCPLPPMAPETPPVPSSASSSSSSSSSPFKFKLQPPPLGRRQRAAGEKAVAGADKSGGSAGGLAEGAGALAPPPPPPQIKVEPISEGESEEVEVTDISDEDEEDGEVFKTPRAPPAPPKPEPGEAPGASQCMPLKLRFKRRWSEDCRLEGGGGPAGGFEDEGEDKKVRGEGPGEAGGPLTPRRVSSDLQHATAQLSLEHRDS
In outline: (§1)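 Pools of DNA-barcoded human transcription factors, expressed in yeast as GST fusions on glutathione beads and combined with a tag-only sample, were incubated with 200 nmole of a 16-mer random double-stranded DNA library. Incubation took 30 min at room temperature in Tris/NaCl/DTT/glycerol buffer and was followed by washing, 0.1% formaldehyde crosslinking, proximity ligation (BsaI/T4 ligase, 1 h, 37 °C), PCR amplification and sequencing on an Illumina NextSeq500. Binding signal is the ratio of a hexamer's read frequency for a factor to its frequency for the tag-only sample.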

The target of the next assay is T2, SPDEF (Homo sapiens, UniProt O95238 1-335).
T2 sequence: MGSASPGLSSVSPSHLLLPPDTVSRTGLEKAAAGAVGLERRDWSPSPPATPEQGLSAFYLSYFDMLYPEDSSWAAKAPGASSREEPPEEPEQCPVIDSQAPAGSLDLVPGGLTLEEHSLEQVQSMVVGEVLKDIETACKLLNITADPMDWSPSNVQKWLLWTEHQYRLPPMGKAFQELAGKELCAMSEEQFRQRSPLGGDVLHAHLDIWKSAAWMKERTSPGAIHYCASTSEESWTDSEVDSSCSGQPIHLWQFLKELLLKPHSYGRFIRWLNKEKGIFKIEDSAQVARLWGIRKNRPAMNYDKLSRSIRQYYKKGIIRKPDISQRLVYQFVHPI
The gist of the method: as §1

The next assay has as its target T3, ETV7 (Homo sapiens, UniProt Q9Y603 1-341).
T3 sequence: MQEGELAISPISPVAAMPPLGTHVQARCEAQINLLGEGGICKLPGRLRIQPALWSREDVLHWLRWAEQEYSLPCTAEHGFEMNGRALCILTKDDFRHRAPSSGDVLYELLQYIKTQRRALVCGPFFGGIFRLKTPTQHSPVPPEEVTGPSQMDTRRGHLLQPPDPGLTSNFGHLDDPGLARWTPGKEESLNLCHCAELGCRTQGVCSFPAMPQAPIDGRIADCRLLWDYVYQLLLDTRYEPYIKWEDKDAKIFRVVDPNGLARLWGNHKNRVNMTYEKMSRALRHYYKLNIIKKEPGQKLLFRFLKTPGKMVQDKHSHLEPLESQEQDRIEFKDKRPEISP
The gist of the method: as §1

Another assay addresses T4, ETV3 (Homo sapiens, UniProt P41162-2 1-143).
T4 sequence: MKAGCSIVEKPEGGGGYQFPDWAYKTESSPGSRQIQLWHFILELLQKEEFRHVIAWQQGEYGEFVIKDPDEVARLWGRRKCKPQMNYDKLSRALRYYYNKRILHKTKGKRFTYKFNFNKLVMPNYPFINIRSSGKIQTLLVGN
The gist of the method: as §1

The target of the next assay is T5, ETS2 (Homo sapiens, UniProt P15036 1-469).
T5 sequence: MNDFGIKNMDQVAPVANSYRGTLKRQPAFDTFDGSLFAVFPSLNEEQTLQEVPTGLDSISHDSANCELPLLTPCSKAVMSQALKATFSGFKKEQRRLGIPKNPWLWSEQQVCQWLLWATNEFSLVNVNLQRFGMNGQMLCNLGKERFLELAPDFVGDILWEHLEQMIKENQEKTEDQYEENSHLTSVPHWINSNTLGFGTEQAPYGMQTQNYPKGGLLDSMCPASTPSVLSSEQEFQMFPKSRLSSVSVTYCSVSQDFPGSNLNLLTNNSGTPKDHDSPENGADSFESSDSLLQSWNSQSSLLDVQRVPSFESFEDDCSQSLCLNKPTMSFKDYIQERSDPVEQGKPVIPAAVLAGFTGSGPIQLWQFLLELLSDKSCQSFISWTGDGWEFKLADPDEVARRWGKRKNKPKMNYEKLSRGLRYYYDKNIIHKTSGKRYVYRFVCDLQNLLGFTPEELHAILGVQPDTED
The gist of the method:
as §1

For another assay, the target named is T6, ELF5 (Homo sapiens, UniProt Q9UKW6-2 1-255).
T6 sequence: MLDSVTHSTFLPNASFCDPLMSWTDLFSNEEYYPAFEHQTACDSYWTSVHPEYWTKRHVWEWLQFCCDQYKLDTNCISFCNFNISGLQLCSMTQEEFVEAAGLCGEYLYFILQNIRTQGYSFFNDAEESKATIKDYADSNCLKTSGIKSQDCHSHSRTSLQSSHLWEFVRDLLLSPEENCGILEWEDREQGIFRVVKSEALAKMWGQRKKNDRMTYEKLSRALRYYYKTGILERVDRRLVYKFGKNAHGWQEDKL
In outline: as §1

Another assay addresses ETV6 (Homo sapiens, UniProt P41212 1-452). The gist of the method: as §1
The target in a further assay is T7, ETV3L (Homo sapiens, UniProt Q6ZN32 1-361).
T7 sequence: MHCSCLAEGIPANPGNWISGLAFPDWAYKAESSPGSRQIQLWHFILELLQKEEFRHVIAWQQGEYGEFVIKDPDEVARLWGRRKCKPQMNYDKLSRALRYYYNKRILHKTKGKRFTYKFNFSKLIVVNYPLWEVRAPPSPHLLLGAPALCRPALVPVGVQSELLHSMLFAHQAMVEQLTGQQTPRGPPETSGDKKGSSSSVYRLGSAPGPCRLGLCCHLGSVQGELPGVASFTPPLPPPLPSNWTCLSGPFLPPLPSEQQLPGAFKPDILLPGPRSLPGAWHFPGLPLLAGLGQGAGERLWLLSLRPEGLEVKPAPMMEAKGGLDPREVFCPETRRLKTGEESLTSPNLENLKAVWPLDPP
In outline:
as §1

Chain of ETV6 (P41212 whole entry): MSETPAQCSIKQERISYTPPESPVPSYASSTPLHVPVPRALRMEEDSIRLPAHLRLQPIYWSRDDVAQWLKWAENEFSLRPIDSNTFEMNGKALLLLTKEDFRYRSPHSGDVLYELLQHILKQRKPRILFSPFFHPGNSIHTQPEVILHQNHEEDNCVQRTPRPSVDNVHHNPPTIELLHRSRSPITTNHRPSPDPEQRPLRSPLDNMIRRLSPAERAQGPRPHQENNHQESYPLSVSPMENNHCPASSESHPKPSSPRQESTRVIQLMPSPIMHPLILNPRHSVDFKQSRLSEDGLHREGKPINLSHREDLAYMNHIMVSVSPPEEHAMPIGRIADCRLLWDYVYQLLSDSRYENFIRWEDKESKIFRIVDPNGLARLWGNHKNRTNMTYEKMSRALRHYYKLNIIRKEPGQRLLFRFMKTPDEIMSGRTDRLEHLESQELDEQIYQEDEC

For CGAAAT, the binding signal with ERF was 1.03 fold enrichment (6-mer frequency, TF over GST control); with SPDEF, 1.04 fold enrichment (6-mer frequency, TF over GST control); in the assay with ETV7, 1.11 fold enrichment (6-mer frequency, TF over GST control); in the assay with ETV3 it was 1.03 fold enrichment (6-mer frequency, TF over GST control).

On to TAAGGT, for which the binding signal is 1.06 fold enrichment (6-mer frequency, TF over GST control) with ERF; 1.06 fold enrichment (6-mer frequency, TF over GST control) with ETS2; 1.15 fold enrichment (6-mer frequency, TF over GST control) with SPDEF; 1.04 fold enrichment (6-mer frequency, TF over GST control) with ETV7; 1.05 fold enrichment (6-mer frequency, TF over GST control) with ELF5; 1.11 fold enrichment (6-mer frequency, TF over GST control) with ETV3. Also, in the assay with ETV6, the binding signal was 1.08 fold enrichment (6-mer frequency, TF over GST control).

Take GTTAAA: the binding signal with ERF was 1.09 fold enrichment (6-mer frequency, TF over GST control); with ETV3L it was 1.04 fold enrichment (6-mer frequency, TF over GST control); with ETV3, 1.04 fold enrichment (6-mer frequency, TF over GST control); with ETV6, 1.08 fold enrichment (6-mer frequency, TF over GST control).

Regarding TGCTGT, the binding signal in the assay with ERF is 1.08 fold enrichment (6-mer frequency, TF over GST control); with ETS2 it was 1.15 fold enrichment (6-mer frequency, TF over GST control); with ETV7 it was 1.13 fold enrichment (6-mer frequency, TF over GST control); in the assay with ETV6, 1.03 fold enrichment (6-mer frequency, TF over GST control).

For the sequence GGTTCA, the binding signal is 1.01 fold enrichment (6-mer frequency, TF over GST control) with ERF; 1.11 fold enrichment (6-mer frequency, TF over GST control) with ETS2; 1.13 fold enrichment (6-mer frequency, TF over GST control) with SPDEF; 1.02 fold enrichment (6-mer frequency, TF over GST control) with ELF5; 1.09 fold enrichment (6-mer frequency, TF over GST control) in the assay with ETV3; 1.09 fold enrichment (6-mer frequency, TF over GST control) with ETV6.

On to GCCCAT, for which the binding signal in the assay with ERF was 1.05 fold enrichment (6-mer frequency, TF over GST control); with ETS2, 1 fold enrichment (6-mer frequency, TF over GST control); with ELF5, 1.01 fold enrichment (6-mer frequency, TF over GST control); in the assay with ETV3, 1.01 fold enrichment (6-mer frequency, TF over GST control).

Take GAATTA: the binding signal with ERF is 1.06 fold enrichment (6-mer frequency, TF over GST control); in the assay with ETS2 it was 1.05 fold enrichment (6-mer frequency, TF over GST control); with SPDEF, 1.01 fold enrichment (6-mer frequency, TF over GST control); in the assay with ETV7 it was 1.06 fold enrichment (6-mer frequency, TF over GST control); with ELF5, 1.03 fold enrichment (6-mer frequency, TF over GST control); with ETV3, 1.1 fold enrichment (6-mer frequency, TF over GST control). The binding signal in the assay with ETV6 is 1.08 fold enrichment (6-mer frequency, TF over GST control).

Regarding AAACGA, the binding signal with ERF was 1.17 fold enrichment (6-mer frequency, TF over GST control); with ETS2 it was 1.15 fold enrichment (6-mer frequency, TF over GST control); in the assay with SPDEF, 1.03 fold enrichment (6-mer frequency, TF over GST control); with ETV7 it was 1.05 fold enrichment (6-mer frequency, TF over GST control); with ELF5 it was 1.09 fold enrichment (6-mer frequency, TF over GST control); with ETV3, 1.07 fold enrichment (6-mer frequency, TF over GST control). In the assay with ETV6, the binding signal is 1.12 fold enrichment (6-mer frequency, TF over GST control).

GCAATA: the binding signal was 1.03 fold enrichment (6-mer frequency, TF over GST control) with ERF; 1.04 fold enrichment (6-mer frequency, TF over GST control) with ETS2; 1.04 fold enrichment (6-mer frequency, TF over GST control) with SPDEF; 1.08 fold enrichment (6-mer frequency, TF over GST control) with ETV7; 1.04 fold enrichment (6-mer frequency, TF over GST control) in the assay with ETV3; 1.03 fold enrichment (6-mer frequency, TF over GST control) with ETV6.
